Source: PubChem BioAssay
Values joined by “and” are separate entries in the source; they are usually repeats but may differ in a detail not shown here. Identical values can stand only once. Active and inactive are the calls of the source.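 How the source made its calls, unless noted: active means compounds whose cell count with miR-34 switched on is under 0.7 times the count with it off; inactive means the rest.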

Columns and labels:
[1] = stimulators of nuclear beta-catenin in C2C12, primary screen, imaging, WNT3A-conditioned medium, mouse C2C12, NPC library (AID 1117326; in the data active means nuclear beta-catenin stimulation mostly above about 4.2%, no sharp cut-off; inactive means mostly below about 10%); conditions: stronger effect = higher value
[2] = stimulators of insulin release from INS-1E, primary screen, cell-based, 5 mM glucose, NPC library (AID 1117329;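 active means compound raises insulin release from rat beta cells at 5 mM glucose, no numeric limit stated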); conditions: rat INS-1E insulin secretion, at 10 µM, stronger effect = higher value
[3] = growth inhibition of GSK3B-pretreated HCT116 cells – cell-based, CellTiter-Glo, 0.2 to 20 µM (AID 1117336;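 active means compounds lowering colon cancer cell viability after pretreatment blocking the GSK3B kinase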); conditions: HCT116 viability after GSK3B inhibitor, at 20 µM, stronger effect = higher value
[4] = inhibition of endothelial tube formation, primary screen, imaging, VEGF stimulated, CD31 staining, tube area, NPC library (AID 1117340;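 active means compound that reduces growth-factor-driven endothelial tube area in a mixed cell culture, no cutoff stated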); conditions: VEGF-stimulated ADSC/ECFC co-culture, at 10 µM, stronger effect = higher value
[5] = glucagon-like peptide 1 release enhancers, primary assay, NCI-H716 cell line, NPC library (AID 1117341;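 active means compound raises GLP1 secretion from the human gut endocrine cells, with no numeric limit stated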); conditions: NCI-H716 cells, at 10 µM, stronger effect = higher value
[6] = HCT116 colon cancer cell growth inhibition, primary screen, CellTiter-Glo luminescence, NPC library (AID 1117342;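 active means compounds that lower survival of HCT116 colon cancer cells in the luminescence readout, no numeric limit stated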); conditions: at 20 µM (top of the series)
[7] = CellTiter-Glo luminescent readout of SW480 viability loss, NPC library primary (AID 1117343;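 active means compounds that lower viability of the colon cancer cells in the luminescence readout, with no numeric limit stated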); conditions: CellTiter-Glo luminescence; at 20 µM (top of the series) unless noted
[8] = decreased DLD-1 cellular survival, CellTiter-Glo luminescent readout, NPC compound collection, primary HTS (AID 1117346;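 active means compounds that lower survival of DLD-1 colon cancer cells in the luminescence readout, no cutoff given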); conditions: DLD-1 viability, CellTiter-Glo luminescence; at 20 µM (top of the series)
[9] = differential killing of epithelial or mesenchymal cells, primary screen, imaging, PC-3E GFP, TEM4-18 mCherry, co-culture (AID 1345086;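 active means compounds killing one labelled cell type while sparing the other, by normalised counts and ratio limits, not self-fluorescent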;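 on all read-outs here: cells exposed to compound for 72 h before imaging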;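 on red/green cell ratio (normalised): normalised mesenchymal count divided by normalised epithelial count so high means epithelial killing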); conditions: imaging cell counts, at 1 µM; for red/green cell ratio (normalised): actives lie on both sides, counts scaled to control wells, 1 = unselective
[10] = sensitizers of A549 cells to miR-34 induction, primary screen, imaging, A549 dox-inducible miR-34, nuclei and caspase counts (AID 1347080); conditions: A549 miR-34 inducible, Hoechst nuclei count, 48 h
[11] = biological target: NAD(+) hydrolase SARM1 (Homo sapiens) (UniProt Q6SZW1); experiment: SARM1 TIR NADase inhibitors, cell lysate, NAD-Glo luminescence (AID 1508614;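 active means compound whose remaining NAD level is above about 45 nM, limit read from the data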); conditions: SAM-TIR HEK293T lysate NADase, at 1 µM, stronger effect = higher value
Sequence of NAD(+) hydrolase SARM1 (Homo sapiens) (Q6SZW1 whole entry, looked up): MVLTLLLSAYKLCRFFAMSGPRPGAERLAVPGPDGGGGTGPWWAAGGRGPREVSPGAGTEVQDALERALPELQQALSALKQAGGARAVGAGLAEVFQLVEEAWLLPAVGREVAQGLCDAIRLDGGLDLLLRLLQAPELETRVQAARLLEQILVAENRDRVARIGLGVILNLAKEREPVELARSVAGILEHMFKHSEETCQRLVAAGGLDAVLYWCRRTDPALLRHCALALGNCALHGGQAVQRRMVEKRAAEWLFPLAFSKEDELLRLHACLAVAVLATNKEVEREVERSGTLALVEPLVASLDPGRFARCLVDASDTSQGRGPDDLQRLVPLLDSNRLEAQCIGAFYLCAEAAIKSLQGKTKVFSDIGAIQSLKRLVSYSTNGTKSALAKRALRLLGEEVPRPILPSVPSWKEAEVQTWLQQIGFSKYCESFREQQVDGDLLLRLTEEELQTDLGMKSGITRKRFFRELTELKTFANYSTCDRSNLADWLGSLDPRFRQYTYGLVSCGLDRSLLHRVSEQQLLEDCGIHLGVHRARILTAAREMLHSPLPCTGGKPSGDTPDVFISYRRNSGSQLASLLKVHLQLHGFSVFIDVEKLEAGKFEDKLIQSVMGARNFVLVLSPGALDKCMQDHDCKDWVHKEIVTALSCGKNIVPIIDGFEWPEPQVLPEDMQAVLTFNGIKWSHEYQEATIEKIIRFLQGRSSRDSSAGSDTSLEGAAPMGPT

[12] = survival rescue of mitochondrial mutant cells in low glucose, primary screen, MELAS cybrids, Rieske KO mouse fibroblasts, CellTiter-Glo (AID 1508586;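 active means mean z-score across replicates of 1.96 or higher in either the MELAS or the Rieske mutant cell line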;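 further: z relative to plate mean and SD of compound and empty wells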)
[13] = hESC survival regulators, cell-based (AID 493140; call rule not given here;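 further: cells exposed to compounds for four days before counting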); conditions: human embryonic stem cell survival screen; stronger effect = higher value
[14] = liver-stage malaria parasite growth inhibition, primary screen, cell-based, HepG2, luciferase luminescence, HepG2 viability (AID 624349; in the data active means parasite load remaining mostly below about 12%, no sharp cut-off; inactive means mostly above about 10%;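 further: 100% = mean of DMSO negative control wells on the same plate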); conditions: P. berghei liver stage in HepG2, luciferase luminescence, concentration not given here; parasite load remaining: stronger effect = lower value; viability: measured here: HepG2 viability without parasites
[15] = LFS_MB_P medulloblastoma growth inhibition, cell-based, chromothripsis tumors, cisplatin or BGB combos (AID 1671449; in the data active means inhibition above about 80%;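 further: cells exposed for 96 hours; 0% = vehicle DMSO and 100% = killing by high DMSO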); conditions: LFS_MB_P medulloblastoma cells
[16] = HDN33 neuroblastoma growth inhibition, cell-based, chromothripsis tumors, cisplatin or BGB combos (AID 1671450; in the data active means inhibition above about 80%;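 further: cells exposed to compound for four days; 0% = vehicle DMSO and 100% = cell killing by high DMSO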); conditions: HDN33 neuroblastoma cells, stronger effect = higher value
[17] = ICB984 medulloblastoma cell growth inhibition, synergistic combos for chromothripsis tumors, cisplatin or BGB combos (AID 1671451; call rule not given here;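 further: cells exposed for 96 hours before readout; 0% = vehicle DMSO and 100% = killing by high DMSO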); conditions: ICB984 medulloblastoma cells, drug combinations, stronger effect = higher value
[18] = HTB85 osteosarcoma cell growth inhibition, synergistic combos for chromothripsis tumors, BGB or cisplatin IC20 combos (AID 1671453; in the data active means inhibition above about 80%;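 further: cells exposed for 96 hours before readout; 0% = vehicle DMSO and 100% = high DMSO killing control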); conditions: HTB85 osteosarcoma cells, drug combinations, stronger effect = higher value
[19] = MDA-MB-436 breast carcinoma cell growth inhibition, synergistic combos for chromothripsis tumors, BGB or cisplatin combos (AID 1671458; call rule not given here;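 further: cells exposed for 96 hours; 0% = vehicle DMSO and 100% = killing by high DMSO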); conditions: MDA-MB-436 breast carcinoma growth inhibition, drug combinations, stronger effect = higher value
[20] = measured here: epithelial PC-3E GFP cell survival
[21] = measured here: mesenchymal TEM4-18 mCherry cell survival
[22] = stronger effect = lower value, cell number ratio, induced over uninduced
[23] = measured here: relative caspase fold change +Dox/-Dox
[24] = measured here: total cells with miR-34 induction, stronger effect = lower value
[25] = measured here: total cells without miR-34 induction
[26] = MELAS cybrid survival, CellTiter-Glo 48 h, stronger effect = higher value
[27] = Rieske KO mouse fibroblast survival, CellTiter-Glo 72 h

## O=[N+]([O-])c1ccc(O)c2ncccc12
[1]; at 10 µM
  nuclear beta-catenin stimulation: 45.6% (active)
[1]; stimulation, at 2 µM
  nuclear beta-catenin stimulation: 1.9%
[2]
  insulin secretion stimulation: -1.1% (inactive)
[3]
  viability decrease: 95.8% (active)
[4]
  tube area decrease: 102% (active)
[5]
  GLP1 secretion stimulation: -11.4% (inactive)
[6]
  inhibition of viability: 76.5% (active)
[7]
  viability decrease (inhibition): 112% (active)
[8]
  viability decrease (inhibition): 80.7% (active)
[9]
  red/green cell ratio (normalised): 0.89 (inactive)
[9]; [20]
  normalised cell number: 1.07
[9]; [21]
  normalised cell number: 0.95
[10]; [22]
  fold change: 0.979 (inactive)
[10]; [23]
  fold change: 0.972
[10]; [24]
  cell count: 2410
[10]; [25]
  cell count: 2460
[11]
  remaining NAD: 10 nM (inactive)

## CC(S)C(=O)NCC(=O)O (stereo not drawn)
[1]; at 10 µM
  nuclear beta-catenin stimulation: -0.5% (inactive)
[1]; stimulation, at 2 µM
  nuclear beta-catenin stimulation: 0.7%
[2]
  insulin secretion stimulation: -0.8% (inactive)
[3]
  viability decrease: -7.03% (inactive)
[4]
  tube area decrease: 17.7% (inactive)
[5]
  GLP1 secretion stimulation: -1.7% (inactive)
[6]
  inhibition of viability: -7.95% (inactive)
[7]
  viability decrease (inhibition): 46.8% (inactive)
[8]
  viability decrease (inhibition): 0.37% (inactive)
[9]
  red/green cell ratio (normalised): 0.9 (inactive)
[9]; [20]
  normalised cell number: 1.06
[9]; [21]
  normalised cell number: 0.94
[10]; [22]
  fold change: 0.956 (inactive) and 0.886 (inactive)
[10]; [23]
  fold change: 0.809 and 0.891
[10]; [24]
  cell count: 8410 and 8420
[10]; [25]
  cell count: 8800 and 9500
[12]; [26]
  z-score: -0.286 (inactive)
[12]; [27]
  z-score: 0.558
[11]
  remaining NAD: 10 nM (inactive)

## CNCCCC1c2ccccc2C=Cc2ccccc21
[13]
  survival: 0.667 (inactive)
[14]
  parasite load remaining: 64.9% (inactive) and 67.7% (inactive)
  viability: 77.6% and 100%
[1]; at 10 µM
  nuclear beta-catenin stimulation: 2% (inactive)
[1]; stimulation, at 2 µM
  nuclear beta-catenin stimulation: 0.5%
[2]
  insulin secretion stimulation: 1.7% (inactive)
[3]
  viability decrease: -46.9% (inactive)
[4]
  tube area decrease: 40.6% (active)
[5]
  GLP1 secretion stimulation: 6.8% (inactive)
[6]
  inhibition of viability: 39.3% (inactive)
[7]
  viability decrease (inhibition): 87.8% (active)
[8]
  viability decrease (inhibition): 30.3% (inactive)
[9]
  red/green cell ratio (normalised): 1.06 (inactive)
[9]; [20]
  normalised cell number: 0.98
[9]; [21]
  normalised cell number: 1.04
[10]; [22]
  fold change: 1.12 (inactive) and 0.946 (inactive) and 0.93 (inactive)
[10]; [23]
  fold change: 1.27 and 1.04 and 5.53
[10]; [24]
  cell count: 6500 and 6350 and 11800
[10]; [25]
  cell count: 5820 and 6720 and 12700
[12]; [26]
  z-score: -0.141 (inactive)
[12]; [27]
  z-score: -0.441
[11]
  remaining NAD: 10 nM (inactive)

## O=C(O)c1cc(=O)[nH]c(=O)[nH]1
[1]; at 10 µM
  nuclear beta-catenin stimulation: 2.7% (inactive)
[1]; stimulation, at 2 µM
  nuclear beta-catenin stimulation: 1.2%
[2]
  insulin secretion stimulation: -0.7% (inactive)
[3]
  viability decrease: 0.3% (inactive)
[4]
  tube area decrease: -4.9% (inactive)
[5]
  GLP1 secretion stimulation: 2.6% (inactive)
[6]
  inhibition of viability: 1.8% (inactive)
[7]
  viability decrease (inhibition): 18.7% (inactive)
[8]
  viability decrease (inhibition): 0.25% (inactive)
[9]
  red/green cell ratio (normalised): 0.81 (inactive)
[9]; [20]
  normalised cell number: 1.22
[9]; [21]
  normalised cell number: 0.99
[10]; [22]
  fold change: 0.909 (inactive) and 0.91 (inactive)
[10]; [23]
  fold change: 0.683 and 0.794
[10]; [24]
  cell count: 8860 and 8140
[10]; [25]
  cell count: 9750 and 8950
[12]; [26]
  z-score: -0.414 (inactive)
[12]; [27]
  z-score: -0.146
[11]
  remaining NAD: 10 nM (inactive)
[15]; at 0.5 µM, stronger effect = higher value
  inhibition: -14.8% (inactive) and 6.04% (inactive)
[15]; measured here: combination with BGB IC20, at 0.005 µM
  inhibition: -3.6% and -6.88%
[15]; measured here: combination with BGB IC40, at 0.005 µM
  inhibition: 28.3% and -31.4%
[15]; measured here: combination with BGB IC40, at 0.05 µM
  inhibition: -7.85% and -7.79%
[15]; measured here: combination with cisplatin, at 0.5 µM, stronger effect = higher value
  inhibition: -24.1% and -4.55%
[15]; measured here: combination with cisplatin, at 5 µM, stronger effect = higher value
  inhibition: -5.53% and -40.7%
[16]; BGB combo, at 5 µM
  inhibition: 13.5% and -51.1%
[16]; at 0.5 µM
  inhibition: 15.1% (inactive) and -24.6% (inactive)
[16]; cisplatin combo, at 5 µM
  inhibition: 14.4% and -17.2%
[16]; measured here: with BGB IC20 combination, at 0.5 µM
  inhibition: 10.5% and -14.2%
[16]; measured here: with cisplatin IC20 combination, at 0.5 µM
  inhibition: 24.7% and -33.5%
[16]; single agent, at 5 µM
  inhibition: 12.4% and -40.1%
[17]; BGB IC20 combo, at 0.005 µM
  inhibition: -7.3% and -18.5%
[17]; BGB IC40 combo, at 0.005 µM
  inhibition: -15.2% and -60.1%
[17]; BGB IC40 combo, at 0.05 µM
  inhibition: 9.75% and -38.4%
[17]; at 0.5 µM
  inhibition: 7.77% (inactive) and -27.4% (inactive)
[17]; cisplatin combo, at 0.05 µM
  inhibition: 9.75% and -43.9%
[17]; cisplatin combo, at 0.5 µM
  inhibition: -1.72% and -34.4%
[17]; cisplatin combo, at 5 µM
  inhibition: 27.1% and -45.2%
[17]; measured here: 5 uM single agent, at 5 µM
  inhibition: 8.32% and 10.3%
[18]; at 0.5 µM
  inhibition: 5.03% (inactive) and -15.1% (inactive)
[18]; measured here: with BGB IC20, at 0.5 µM
  inhibition: -2.41% and -19.2%
[18]; measured here: with BGB IC20, at 5 µM
  inhibition: 15.1% and -5.19%
[18]; measured here: with cisplatin IC20, at 0.5 µM
  inhibition: 6.2% and -21.8%
[18]; measured here: with cisplatin IC20, at 5 µM
  inhibition: 13% and -19.1%
[18]; single agent, at 5 µM
  inhibition: 16% and -13.4%
[19]; at 0.5 µM
  inhibition: 2.87% (inactive) and -29.1% (inactive)
[19]; measured here: BGB combination, at 0.5 µM
  inhibition: 7.16% and -31.6%
[19]; measured here: BGB combination, at 5 µM
  inhibition: 4.32% and -38.3%
[19]; measured here: cisplatin combination, at 0.5 µM
  inhibition: -8.53% and -32.8%
[19]; measured here: cisplatin combination, at 5 µM
  inhibition: 21.8% and -35.6%
